Assay results reported in the OligoGym collection.

Target: NAA35
Test: pooled miR-30 sensor sort-seq; sequence = guide strand
Details: shRNA
Further: reference of the scale not given here.

Sequence	sensor-assay potency score (higher = more potent)
TATATAGGTAGCACTTGGGGGA	-0.0355
TAGTTCACCATTTCTTCCCTTT	0.00785
TTATTTTTGCATATCGAGGGAA	0.0226
TTAATTCTCGACAAGCTTCTTC	0.731
TAATTATTTTTGCATATCGAGG	-1.65
ATATATGTAATAGTACTCGTGC	0.454
TCTATTAACCTCATGGTCCGGG	0.321
TATGTAATAGTACTCGTGCATA	-1.06
TTATTATATAGGTAGCACTTGG	-0.806
TTATTCTATCTATTAATCTTGC	-0.493
TACTGCTAAACATTGTTGGTGT	0.709
TTATATAGGTAGCACTTGGGGG	-1.1

Target: NAALADL1
Test: as above
Details: shRNA

Sequence	sensor-assay potency score (higher = more potent)
TTCCCATACAGCACGTAGCGAT	-0.768
TTGTCGTAGATGCTCAGGTCGC	-1.1
TTGAGGGGCAGGAAGAAGCTGT	-0.568
TCTGTGTACACCAGCACCCCAG	-1.23
TCTCACTGTAGTCACTGACTTT	-1.01
TTACAGAGCAGGTCTCTTGCAT	-0.148
TACAGAGCAGGTCTCTTGCATC	-0.894
TAGACGCTCACATTCACCTGGC	0.571
TTCTGCAGTGTTGATATGCGTT	-0.417
TTGATGTCGGCAGGGTCTGTGT	-1.45
